# Where “and” joins values, the source holds several entries; their conditions need not be identical. Equal values may be shown once. Compounds without any hit were thinned out: in the full panel of roughly 83,000, 20% have a hit.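 Cell lines were cultured in 96-well plates, exposed to a single compound concentration, and assessed for percent growth 48 hours later.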 A number with no mark means an inactive call. Calls of active or inactive are those of the source. How the source made its calls: active means growth percent below 10; inactive means the rest.
# Legend:
# Test in all cases: NCI-60 one-dose screen, 48 h (100 = growth as untreated, 0 = no growth, -100 = all killed)
# HCT-15 colon = conditions: 10 µM
# HT29 colon = conditions: 10 µM
# SNB-75 CNS = conditions: 10 µM
# SNB-19 CNS = conditions: 10 µM
# U251 CNS = conditions: 10 µM
# PC-3 prostate = conditions: 10 µM
# UACC-62 melanoma = conditions: 10 µM unless noted
# LOX IMVI melanoma = conditions: 10 µM
# SK-MEL-28 melanoma = conditions: 10 µM
# SK-MEL-2 melanoma = conditions: 10 µM
# EKVX NSCLC = conditions: 10 µM
# SN12C renal = conditions: 10 µM
# UO-31 renal = conditions: 10 µM
# TK-10 renal = conditions: 10 µM unless noted
# ACHN renal = conditions: 10 µM
# CAKI-1 renal = conditions: 10 µM
# A498 renal = conditions: 10 µM
# HL-60(TB) leukemia = conditions: 10 µM
# CCRF-CEM leukemia = conditions: 10 µM
# SK-MEL-5 melanoma = conditions: 10 µM
Structure (SMILES),growth (HCT-15 colon),growth (HT29 colon),growth (SNB-75 CNS),growth (SNB-19 CNS),growth (U251 CNS),growth (PC-3 prostate),growth (UACC-62 melanoma),growth (LOX IMVI melanoma),growth (SK-MEL-28 melanoma),growth (SK-MEL-2 melanoma),growth (EKVX NSCLC),growth (SN12C renal),growth (UO-31 renal),growth (TK-10 renal),growth (ACHN renal),growth (CAKI-1 renal),growth (A498 renal),growth (HL-60(TB) leukemia),growth (CCRF-CEM leukemia),growth (SK-MEL-5 melanoma)
NC(Cc1ccccc1)c1ccccc1 (stereo not given),110% and 97.8%,106% and 95.1%,93.9% and 84.8%,105% and 99.7%,103% and 102%,84.8% and 90%,99.8% and 91.6%,92.2% and 97.5%,101% and 110%,99.8% and 101%,103% and 112%,102% and 101%,93.6% and 69.8%,101% and 103%,105% and 101%,96.5% and 102%,99.9%,102% and 107%,110% and 90%,
[O-][n+]1ccccc1S,32.8%,4.75% (active),56.5%,59.9%,29.9%,30.8%,13.6%,1.84% (active),34.1%,41.2%,72.7%,58.7%,62%,37.2%,32.2%,37.9%,78.7%,109%,8.62% (active),
CN(C)CC1(N)C(=O)NC(=O)NC1=O,102%,99.6%,89.7%,102%,96.3%,93.5%,97.5%,104%,95.1%,101%,103%,96.8%,96.3%,97.9%,101%,96.4%,54.9%,97.5%,99.1%,
CN(CCCl)c1ccc(/C=C/C2=[N+](C)c3ccccc3C2(C)C)cc1,101%,5.58% (active),38.9%,42.5%,13.1%,5.9% (active),31.6%,16.9%,40.1%,46%,54.6%,1.3% (active),87.3%,54.7%,85.2%,102%,66.3%,-29.5% (active),,
NC(=O)c1cc([N+](=O)[O-])c(Cl)c([N+](=O)[O-])c1Cl,-63.9% (active),-88.4% (active),65.1%,74%,-81.5% (active),46.7%,5.65% (active),-50% (active),39.6%,-14.5% (active),35.8%,18.8%,-62.6% (active),-100% (active),-89.7% (active),,,-26.9% (active),-23.5% (active),
COc1cc(/C=C/[N+](=O)[O-])cc(OC)c1OC,-9.12% (active),-27.1% (active),18.9%,56.5%,18.4%,6.51% (active),-26.9% (active),-71.7% (active),-7.3% (active),63.6%,73.6%,30.7%,-85.3% (active),-11% (active),-42.2% (active),-78.2% (active),47.1%,-16.6% (active),,
ClCc1ccc2ccccc2n1,103%,94.1%,81.8%,103%,103%,92.1%,74.9%,80.5%,110%,99.4%,93.2%,86%,89.8%,113%,96.8%,58.5%,98.1%,66.3%,103%,
COc1cc([C@@H]2c3cc4c(c(O)c3C[C@H]3COC(=O)[C@@H]32)OCO4)cc(OC)c1OC,10.2%,12.9%,24%,7.28% (active),23.8%,-0.628% (active),64.3%,19.9%,54.3%,-25.1% (active),44.2%,31.8%,32.7%,38.8%,33.8%,20.3%,-29.1% (active),-33.5% (active),-5.4% (active),
C=C1C(=O)O[C@@H]2C[C@@H](C)[C@@H]3C=CC(=O)[C@@]3(C)[C@@H](O)[C@H]12,-83.7% (active),-66% (active),-94.8% (active),-63.7% (active),-100% (active),-62% (active),-61.4% (active),-97% (active),,-24.4% (active),-61% (active),9.98% (active),-94.9% (active),-97.9% (active),-93.5% (active),-91.6% (active),-17.1% (active),,-42.4% (active),-93.5% (active)
Cn1c(O)c(N=O)c(=O)n(C)c1=O,104% and 111%,117% and 114%,99.3% and 95.2%,107% and 98.5%,94.6% and 109%,101% and 95.1%,99.7% and 93.3%,91.4% and 94.4%,113% and 107%,108% and 109%,110% and 107%,108% and 94.7%,89.1% and 85.7%,102% and 105%,110% and 105%,107% and 113%,84.5% and 97%,96.6% and 101%,111% and 113%,
CS(=N)(=O)CCC(N)C(=O)O (stereo not given),99.9%,113%,91%,102%,104%,89.8%,113%,103%,128%,107%,109%,102%,95.1%,94.1%,103%,83.2%,129%,127%,,
O=C1CCC(=O)N1SC(Cl)(Cl)Cl,107%,102%,92.1%,103%,118%,91.2%,106%,108%,107%,97%,117%,102%,99.1%,99.2%,110%,109%,127%,100%,94.5%,
O=C(O)c1cc(Cc2ccc(O)c(C(=O)O)c2)ccc1O (tested in a mixture with another compound),49.4%,25%,51.2%,85.6%,70.4%,-31.5% (active),69.5%,-47.3% (active),84.6%,-53.3% (active),73.8%,87.1%,42.6%,93%,77%,58.4%,84.7%,21.3%,0.136% (active),
CC/C(=C/c1ccc(OC)cc1)[N+](=O)[O-],-35.4% (active),3.04% (active),53.9%,30.1%,22.5%,59.2%,-60.8% (active),-92.5% (active),-52.4% (active),27%,78%,-43.7% (active),-61.6% (active),-9.47% (active),-43% (active),1.94% (active),85.5%,-1.61% (active),-9.4% (active),

# — PubChem BioAssay (NCI)
